Assay results as given in the supplement of paper PMC3842684.

Key:
[1] = system: P. falciparum NF54-pfs16-GFP early (I-III) stage gametocytes; assay: relative % inhibition of viable gametocyte number; higher = more gametocytocidal; details: stage: early (I-III) gametocyte, incubation 72 h
Outline: (§1)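 Magnet-isolated NF54 pfs16-GFP gametocytes at early (I/IIa, day 2) or late (day 8) stage were exposed to compound at 5 or 0.5 µM for 72 h at 37°C, 5% CO2, 5% O2, at 10% parasitaemia and 0.1% haematocrit. Elongated GFP objects with MitoTracker Red signal above cut-off were counted as viable by confocal imaging. Relative inhibition was normalised to in-plate vehicle and positive-control wells.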

[2] = system: P. falciparum NF54-pfs16-GFP late (IV-V) stage gametocytes; assay: as above; details: stage: late (IV-V) gametocyte, incubation 72 h
Outline: as §1

Compound	relative % inhibition ([1]; 0.5 µM)	relative % inhibition ([1]; 5 µM)	relative % inhibition ([2]; 0.5 µM)	relative % inhibition ([2]; 5 µM)
CCOC(=O)C1=CN(C)C=C(C(=O)OCC)C1c1cc(Br)c(OCC)c(OC)c1	38.1%	89.7%	16.5%	37.9%
Cc1ccc(F)cc1NC(=O)c1cc(Cl)ccc1Nc1ccccc1	23.8%	73.8%	23.8%	46.8%
Cc1cc(N2CCN(C3CCCC3)CC2)n2c(nc3ccccc32)c1C#N	-10.1%	-15.8%	11.3%	6.77%
CCOc1ccc(-c2nc(NC(=O)c3cccc(S(C)(=O)=O)c3)sc2C)cc1	17.8%	15.4%	4.66%	-3.57%
CCCCNCC(O)(c1ccc(Cl)cc1)c1ccc(Cl)cc1	10.1%	88.5%	12.2%	44%
COc1cccc(Cn2c(Oc3ccccc3)nc3c2c(=O)n(C)c(=O)n3C)c1	1.22%	-14%	6.35%	9.52%
CCOc1ccc(Nc2ccnc3cc(Cl)ccc23)cc1	-5.49%	-2.53%	14.7%	14.7%
CCOC(=O)c1c(NC(=O)c2ccccc2)sc2c(O)c(CN(CC)CC)ccc12	28.6%	94.9%	64.2%	89.6%
CCOc1ccc(CN2CCN(CC(O)COc3ccc(OCC(O)CN4CCN(Cc5ccc(OCC)cc5)CC4)cc3)CC2)cc1 (configuration not stated)	6.71%	74.7%	-16.8%	8.51%
Cc1cccc(-n2ncc3c(=O)[nH]c(-n4nc(C)cc4NC(=O)c4cc5ccccc5o4)nc32)c1	-5.22%	49%	100%	102%
Cc1ccc2nc(C)cc(Nc3cccc(C(F)(F)F)c3)c2c1	-7.3%	60.2%	26.7%	19.3%
COc1ccc(C(O)(CCC(C)C)C(CN2CCOCC2)c2ccc(Cl)cc2)cc1 (configuration not stated)	6.71%	94.3%	12.1%	25%
CCCCCCOC(=O)C1=C(C)NC(=O)NC1c1ccccc1F (configuration not stated)	9.08%	4.18%	-3.35%	3.92%
Cc1ccc(Nc2nc(NCCO)c3ccccc3n2)cc1C	-7.63%	84.7%	38%	53.9%
COc1ccc(C(=O)NC(c2ccc(Cl)cc2Cl)c2cc(Cl)c3cccnc3c2O)cc1 (configuration not stated)	42.5%	107%	50.9%	98.7%
COc1ccc(CCNC(=O)c2cc(S(=O)(=O)N3CC(C)CC(C)C3)ccc2Sc2ccc(F)cc2)cc1OC (configuration not stated)	10.1%	-11.3%	17.9%	20.1%
CCCCOC(=O)c1ccc(Nc2cc(C)nc3ccc(OC)cc23)cc1	-28.1%	70%	13.1%	18.5%
O=C(Cc1ccccc1)NC(c1ccc(Cl)cc1)c1c(O)ccc2ccccc12 (configuration not stated)	14.2%	104%	1.94%	27.6%
CCOC(=O)C1CCN(C(=O)CN2C(=O)c3ccccc3C2c2c[nH]c3ccccc23)CC1 (configuration not stated)	7.45%	98.3%	28.9%	63.3%
COc1ccc(CCN2C(=O)c3[nH]nc(-c4cc(Cl)c(C)cc4O)c3C2c2ccccc2F)cc1 (configuration not stated)	1.69%	-0.844%	30.2%	51.9%
Cc1sc(NC(=O)c2ccco2)c(C(c2cccnc2)N2CCC(Cc3ccccc3)CC2)c1C (configuration not stated)	-12.2%	85.7%	14.3%	106%
O=c1nc(C=Cc2ccc(Cl)cc2)oc2ccccc12	10.5%	-14.5%	7.96%	19.3%
O=C(c1ccccc1F)N(Cc1ccc(Cl)cc1)c1ccccn1	-17.2%	-20.6%	2.03%	16.8%
